Assay outcomes from PubChem BioAssay.
Hits are enriched below; roughly 0.93% of the tested compounds scored in any of these assays.
RPL19A-GFP yeast: RPL19A-GFP expression modulators in yeast, primary screen, cell-based, S. cerevisiae, multiplex flow cytometry, MLPCN; S. cerevisiae RPL19A-GFP strain, 3 h; hits give low values; percent response vs DMSO, % at 10 µM; 0.3% of 330,000 active; AID 2025, 2009;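 active = percent response vs DMSO below 50%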;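 also: median channel GFP fluorescence of the barcoded RPL19A-GFP strain; ratio of sample median GFP to plate DMSO average so 100% = DMSO; lower means less RPL19A-GFP as with rapamycin TOR inhibition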
AGP1 TOR yeast: modulators of AGP1-GFP expression in yeast TOR pathway, primary screen, cell-based, multiplex flow cytometry, S. cerevisiae, MLPCN library | GFP response vs DMSO, % at 10 µM | 3 h; GFP as percent of DMSO wells | AID 2066, 2009 | 0.02% of 320,000 active;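 active = GFP response relative to DMSO above a set limit, near screen average plus 3 SD, cut at about 150% in these data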;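 also: median GFP channel fluorescence of the gated AGP1 strain per well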
MEP2-GFP yeast: modulators of MEP2-GFP levels in yeast, primary screen, S. cerevisiae, multiplex flow cytometry, MLPCN library; S. cerevisiae MEP2-GFP strain, 3 h; 100% = DMSO control level; GFP response vs DMSO, % at 10 µM; 0.51% of 330,000 active;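 active = GFP response versus DMSO above a set limit, roughly screen mean plus 3 SD, cut at about 180% in these data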;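 also: median GFP fluorescence of the barcode-gated MEP2-GFP cells per well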
CIT2 TOR yeast: modulators of CIT2-GFP expression in yeast, primary screen, S. cerevisiae, GFP fusion, multiplex flow cytometry, MLPCN library; S. cerevisiae CIT2-GFP strain, 3 h; 100 means same as DMSO wells; 0.065% of 320,000 active; GFP response vs DMSO, % at 10 µM;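 active = GFP response relative to DMSO above a set limit, near the screen mean plus 3 SD, cut at about 150% in these data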;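 also: ratio of well median GFP fluorescence to mean of DMSO wells on the plate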
LAP4-GFP MLPCN: modulators of LAP4-GFP expression in yeast, primary screen, S. cerevisiae, multiplex flow cytometry, MLPCN library; 3 h; median GFP as percent of DMSO wells; GFP response vs DMSO, % at 10 µM; 0.34% of 320,000 active;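 active = GFP response vs DMSO above a set limit, about the screen mean plus 3 SD, cut at about 150% in these data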
LAP4-GFP pick2: LAP4-GFP expression modulators in yeast, confirmation, cell-based, second cherry pick, flow cytometry | shares compounds with LAP4-GFP MLPCN | S. cerevisiae LAP4-GFP strain, 3 h | GFP response vs DMSO, % at 10 µM | 20% of 590 active;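 active = GFP signal as percent of the solvent control above about 150%, meaning raised reporter expression, limit read from the data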;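 also: ratio of well median GFP fluorescence to plate DMSO mean so 100% = DMSO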
MEP2 cherry2: modulators of MEP2-GFP levels in yeast, confirmation, S. cerevisiae, flow cytometry GFP, second cherry picks | shares compounds with LAP4-GFP MLPCN | S. cerevisiae MEP2-GFP strain, 3 h | GFP response vs DMSO, % at 10 µM | 10% of 590 active | AID 2622, 2010;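 active = GFP signal above 150% of the solvent control wells, that is a rise of more than half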;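 also: median channel GFP fluorescence of all gated yeast cells per well; ratio of median GFP to plate DMSO average so 100% = DMSO level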
RPL19A GFP CP2: RPL19A-GFP modulators in TOR pathway yeast, confirmation, cell-based, S. cerevisiae, flow cytometry, second cherry pick; S. cerevisiae RPL19A-GFP strain, 3 h; hits give low values; 100% means same as DMSO wells; AID 2623, 2010; 3% of 590 active; shares compounds with LAP4-GFP MLPCN; GFP response vs DMSO, % at 10 µM;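 active = under 65% GFP response relative to DMSO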;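 also: median GFP channel fluorescence per well over the all cells gate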
CIT2-GFP pick2: modulators of CIT2-GFP expression in yeast, confirmation, flow cytometry, second cherry pick, single plex. S. cerevisiae CIT2-GFP strain, 3 h; DMSO control wells read 100%. 8% of 590 active. shares compounds with LAP4-GFP MLPCN. GFP response vs DMSO, % at 10 µM;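 active = GFP response vs DMSO above about 150%, limit read from the data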;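 also: median green fluorescence per well over all gated yeast cells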
AGP1-GFP pick2: AGP1-GFP expression modulators, hit retest, confirmation, cell-based, flow cytometry, S. cerevisiae, cherry pick set 2 | shares compounds with LAP4-GFP MLPCN | S. cerevisiae AGP1-GFP strain, 3 h | percent response vs DMSO, % at 10 µM | 590 tested, under 10 active | AID 2643, 2010;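 active = over 150 percent of DMSO response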;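 also: median GFP channel fluorescence over all cells without mother daughter split; sample median GFP divided by mean DMSO control so 100% equals DMSO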
s288c autofluor: compound autofluorescence in yeast s288c, dose response, artefact control for yeast TOR pathway GFP screen, s288c strain; 610 tested, under 10 active; shares compounds with LAP4-GFP MLPCN; S. cerevisiae s288c, 520 nm autofluorescence, flow cytometry, 3 h; hits give high values; zero means same as solvent-only cells; fluorescence change (kMESF span) at 33 µM;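 active = fluorescence span over the dose series, or activity score, above about 33, limit read from the data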
Yeast autofl DR: autofluorescence of compounds in yeast s288c, dose response, artefact control for yeast TOR pathway GFP screen, primary hits, KU SAR, s288c parental | shares compounds with LAP4-GFP MLPCN | S. cerevisiae s288c parental, compound autofluorescence, flow cytometry, 3 h | fluorescence change (span) at 33 µM | 110 tested, under 10 active;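 active = fluorescence change span, or the activity score built from it, above 25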
TORC1 bypass gr: wild-type yeast growth inhibition sparing TORC1 bypass cells, mechanism study for yeast TOR pathway GFP screen, BY4741 wild type, TORC1 bypass strain; growth rating (0-3) at 30 µM; 120 tested, under 10 active; AID 504456, 2011; S. cerevisiae BY4741 spot growth rating, 48-72 h; hits give low values; shares compounds with LAP4-GFP MLPCN;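 active = growth rating at most 1 for wild type yeast while the TORC1 bypass strain still grows fully, rated 3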
Numbers without * were called inactive; . = no result shown.

SMILES	RPL19A-GFP yeast	AGP1 TOR yeast	MEP2-GFP yeast	CIT2 TOR yeast	LAP4-GFP MLPCN	LAP4-GFP pick2	MEP2 cherry2	RPL19A GFP CP2	CIT2-GFP pick2	AGP1-GFP pick2	s288c autofluor	others
O=C(Nc1cccc([N+](=O)[O-])c1)c1cc2ccccc2cc1O	96.9	100.0	100.4	96.1	111.8	.	.	.	.	.	.
CSc1nc2cc(C)nn2c(-c2ccc(C(C)(C)C)cc2)c1C#N	96.5	102.9	87.2	101.4	94.5	.	.	.	.	.	.
NS(=O)(=O)c1ccc(CCNC(=O)C(=O)c2cn(CC(=O)N3CCOCC3)c3ccccc23)cc1	98.9	109.2	113.2	171.3*	104.3	102.9	101.5	99.2	106.3	99.4	.
Cc1cccc(NS(=O)(=O)c2cccc(C(=O)N3CCCC3)c2)c1	105.2	111.9	109.3	100.5	108.6	.	.	.	.	.	.
O=C(NC(=S)NNC(=O)[C@H]1C[C@@H]1c1ccccc1)c1cccc(F)c1	89.1	102.2	100.8	95.9	153.1*	.	.	.	.	.	1.3
O=C(COc1ccccc1)N1CCN(c2ncnc3c2cnn3-c2ccccc2)CC1	94.5	103.2	189.9*	84.9	95.3	.	.	.	.	.	0
CC(=O)NC(=S)NNC(=O)CCc1ccccc1	95.3	100.5	99.7	93.7	107.3	.	.	.	.	.	.
C=CCN1C(=O)/C(=C/c2ccc(-c3ccc(F)cc3)o2)SC1=S	102.2	83.0	98.6	95.5	163.0*	169.3*	131.0	99.3	111.2	102.0	1.21
COc1ccc(Cn2c(=N)c(C(=O)NC3CCCCC3)cc3c(=O)n4ccccc4nc32)cc1	94.4	77.9	98.4	86.5	91.6	.	.	.	.	.	.
COc1ccc2[nH]c3c(c2c1)CCNC3c1ccc([N+](=O)[O-])o1 (stereo unspecified)	135.2	132.4	498.4*	266.3*	313.6*	316.6*	564.2*	145.3	414.4*	133.6	.
COc1ccc(-c2csc(NC(=O)CSc3nnnn3C)n2)cc1OC	87.3	89.2	87.8	93.0	93.6	.	.	.	.	.	.
Cc1nn2c(-c3ccncc3)nnc2c2ccccc12	59.7	57.9	105.6	65.1	101.3	90.4	94.8	64.5*	97.2	67.8	0.3	Yeast autofl DR=0.36;TORC1 bypass gr=3
